KDM5B inh: blocks human KDM5B histone demethylase activity; Potency, µM (highest dose often 57.7 µM), most hits filed as inhibitors; Q9UGL1; 2.6% of 220,000 active; KDM5B demethylase, FDH-coupled NADH fluorescence (FDH is formaldehyde dehydrogenase); further: nearly all actives have a fitted effect of over 70% in size
Target sequence (Q9UGL1 whole entry, looked up): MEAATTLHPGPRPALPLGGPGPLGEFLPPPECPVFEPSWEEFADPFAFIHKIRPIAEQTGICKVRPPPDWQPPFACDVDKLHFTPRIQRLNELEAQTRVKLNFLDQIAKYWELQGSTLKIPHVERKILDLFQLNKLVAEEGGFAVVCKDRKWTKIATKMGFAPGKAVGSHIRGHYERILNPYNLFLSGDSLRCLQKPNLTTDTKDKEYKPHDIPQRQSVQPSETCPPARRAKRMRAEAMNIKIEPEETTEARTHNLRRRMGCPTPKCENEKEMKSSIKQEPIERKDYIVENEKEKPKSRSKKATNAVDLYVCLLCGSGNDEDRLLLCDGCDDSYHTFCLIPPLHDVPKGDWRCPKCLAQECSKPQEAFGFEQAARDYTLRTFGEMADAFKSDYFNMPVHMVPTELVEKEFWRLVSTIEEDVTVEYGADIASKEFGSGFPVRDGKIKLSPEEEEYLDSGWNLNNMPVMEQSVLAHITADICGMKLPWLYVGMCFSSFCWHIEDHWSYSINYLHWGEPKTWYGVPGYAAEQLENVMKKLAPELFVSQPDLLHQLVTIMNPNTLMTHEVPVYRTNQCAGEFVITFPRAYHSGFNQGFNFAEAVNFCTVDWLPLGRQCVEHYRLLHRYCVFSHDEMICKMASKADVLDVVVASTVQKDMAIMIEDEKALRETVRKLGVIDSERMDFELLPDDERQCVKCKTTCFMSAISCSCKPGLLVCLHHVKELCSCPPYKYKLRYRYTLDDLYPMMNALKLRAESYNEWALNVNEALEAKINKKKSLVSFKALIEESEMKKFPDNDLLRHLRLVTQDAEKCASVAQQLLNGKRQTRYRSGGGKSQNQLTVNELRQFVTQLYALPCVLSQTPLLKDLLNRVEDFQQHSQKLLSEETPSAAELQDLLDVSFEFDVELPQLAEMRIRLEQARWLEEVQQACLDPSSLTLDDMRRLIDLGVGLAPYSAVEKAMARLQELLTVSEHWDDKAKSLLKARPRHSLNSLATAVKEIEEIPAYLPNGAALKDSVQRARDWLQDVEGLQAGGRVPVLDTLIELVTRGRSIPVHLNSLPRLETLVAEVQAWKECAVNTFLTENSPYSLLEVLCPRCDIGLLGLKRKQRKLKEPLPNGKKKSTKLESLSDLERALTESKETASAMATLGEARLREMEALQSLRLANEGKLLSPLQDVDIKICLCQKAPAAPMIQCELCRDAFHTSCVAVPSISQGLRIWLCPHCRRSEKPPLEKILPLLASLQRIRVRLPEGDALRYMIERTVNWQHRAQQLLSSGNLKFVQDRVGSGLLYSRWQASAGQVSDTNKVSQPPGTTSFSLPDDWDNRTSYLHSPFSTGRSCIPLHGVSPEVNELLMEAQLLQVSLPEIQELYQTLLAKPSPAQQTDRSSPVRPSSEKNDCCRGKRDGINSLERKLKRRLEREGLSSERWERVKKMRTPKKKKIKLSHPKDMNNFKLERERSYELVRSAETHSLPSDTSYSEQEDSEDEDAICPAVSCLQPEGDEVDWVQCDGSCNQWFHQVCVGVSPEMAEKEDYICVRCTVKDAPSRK
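Compound dilutions met 200 nM (final) KDM5BΔAP for 10 min at room temperature before substrate addition. The substrate mix held 12.5 µM H3K4me3 with cofactors 25 µM α-ketoglutarate and 50 µM Fe²⁺. NADH signal gain over 30 min defined activity.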
SNCA expr inh: inhibitors of alpha-synuclein (SNCA) gene expression; Potency, µM (highest dose often 57.2 µM), usual class: inhibitors; 0.17% of 140,000 active; HEK-293 SNCA-luciferase knock-in, luminescence, 24 h; AID 1671194; further: nearly all actives have a fitted effect of over 45% in size
SNCA viab count: cell viability loss counter-screen; HEK-293-SNCA-luc viability, GF-AFC fluorescence, 24 h; Potency, µM (top dose mostly 57.1 µM), actives largely listed as cytotoxic; 0.12% of 150,000 active; further: nearly all actives have a fitted effect of over 30% in size
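HEK-293-SNCA-luc cells (1500/well) plated 24 h, then exposed 24 h to a dilution series; GF-AFC added 30 min at 37C, fluorescence 405/540 nm; normalised to medium-only and DMSO wells, Hill fit.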
IP6K1 inh: IP6K1 kinase inhibition | AID 1645851 | IP6K1 kinase, ADP-Glo luminescence, 2 h; stronger effect = lower value | activity change, % (series mostly up to about 58 µM) | 0.81% of 140,000 active | Q92551; in the data active means activity change below about -25%
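ADP-Glo luminescence measures ADP made by human IP6K1 during a 2 h RT reaction with ATP/IP6 (mix at 1.3 mM/130 uM); top library doses 57.5 and 19.1 uM final.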
Of the large screens only hits and unclear results are named; the others gave an inactive call; ! = repeats disagree. Most compounds without a hit are left out; they make up all but 2.8% or so of the library. Unless noted, the call rests on the fitted dose curve; in most records, active means well fitted curve in the direction sought with a large enough effect; inconclusive means small, poorly fitted or top-dose-only effect, or another doubt; inactive means no such curve, though single readings can be large; an effect the other way counts as inactive or inconclusive.

O=C(Cc1ccc(F)cc1)NC1CCN(c2nc3ncccc3o2)CC1	KDM5B inh 28.2µM
Cc1cc(C)c(CNC(=O)c2nc(Nc3ccccc3)cc3[nH]ccc23)c(=O)[nH]1	KDM5B inh 15.8µM
COC(=O)CNC(=O)c1nc(-c2ccc([S+](C)(=O)[O-])cc2)c2cnccn12	KDM5B inh 25µM
O=c1cc(CN2CCOCC2)occ1OCCCCCSc1ccnc2cc(C(F)(F)F)ccc12	SNCA expr inh inconclusive, SNCA viab count 30µM! (no result: KDM5B inh)
Cc1cn2nc(C(=O)NCc3ccc(C(F)(F)F)cc3)cc2c(N2CCSCC2)n1	KDM5B inh 28µM
CN1C(=S)SC(C)(C)C1/[N+]([O-])=C/c1ccco1 (configuration not stated)	none (no result: SNCA expr inh, SNCA viab count, IP6K1 inh)
c1cc(-c2noc([C@@H]3CCCN3C3CCOCC3)n2)cc(N2CCCC2)n1	KDM5B inh inconclusive
CCC(=O)NC1CCN(c2ccnc3ccnn23)C1 (configuration not stated)	none (no result: KDM5B inh)
COC[C@@H]1CN(c2cnccn2)C[C@H]1C(=O)NCCCn1cccn1	KDM5B inh 20µM
Cc1cc2c(-c3ccccc3O)nc(-c3c(C)noc3C)cc2[nH]1	KDM5B inh 35µM, SNCA viab count inconclusive
CNC(=O)Cn1nc(C(=O)N2CCC3(CC2)[C@H](O)C[C@@H]3O)cc1C	none
Cc1ccc(Nc2ccc(N3CCN(S(=O)(=O)c4ccc(Cl)c(Cl)c4)CC3)nn2)cc1	none (no result: SNCA expr inh, SNCA viab count, IP6K1 inh)
Cc1cc(CNc2ccc(-c3nc(CCCc4ccccc4)no3)cn2)no1	KDM5B inh 28µM
CC(=O)Nc1ccc(CN2CCC[C@H]2c2nc(-c3ccnc(NS(C)(=O)=O)c3)no2)cc1	KDM5B inh inconclusive
CC(=O)Nc1ccc(CN2CCCC3(COc4ccccc4C(=O)N3)C2)cc1 (configuration not stated)	KDM5B inh inconclusive
c1cncc(-c2nc3ccncc3[nH]2)c1	KDM5B inh inconclusive
COC(=O)CNC(=O)c1nc(-c2cccc(C(F)(F)F)c2)c2cnccn12	KDM5B inh 28µM
CNC(=O)c1nc2cccnc2n(-c2ccccc2OC)c1=O	none (no result: KDM5B inh)
CCN(C(=O)c1cccc(F)c1F)[C@@H]1CCN(c2ncccc2C#N)C[C@H]1O	KDM5B inh 28.2µM
COC[C@@H]1CN(c2cnccn2)C[C@H]1C(=O)NCc1c(C)n[nH]c1C	KDM5B inh 20µM
COc1ccc(C(=O)N[C@H]2COC[C@H]2Cc2cc(C)no2)c(F)c1F	KDM5B inh inconclusive
O=C(CSc1oc(-c2ccco2)nc1S(=O)(=O)c1ccc(Br)cc1)c1ccccc1	KDM5B inh inconclusive, IP6K1 inh -28.4
Cc1cn2nc(C(=O)N3CCOCC3)cc2c(N(C)Cc2ccccc2)n1	KDM5B inh inconclusive
CCc1ncc(C(=O)NC(c2ccc(C)cc2)c2cccs2)cn1 (configuration not stated)	none
CC(C)=CCn1c(-c2ccc(F)cc2)cn2cc(C(=O)N(C)CC(C)O)nc2c1=O (configuration not stated)	none
CN1CCC2(C1)CN(CC1CCOCC1)c1ccc(C(=O)NCC(F)(F)F)cc12 (configuration not stated)	KDM5B inh 35µM
CN1CCC2(C1)CN(Cc1ccccc1)c1ccc(C(=O)Nc3ccn(C)n3)cc12 (configuration not stated)	KDM5B inh inconclusive
c1cncc(-c2nc3ncccc3[nH]2)c1	KDM5B inh 35µM
O=C1c2cc(N3CCOCC3)nc(-c3cccnc3)c2CN1c1ccccc1	KDM5B inh 40µM
O=S(=O)(NCc1ccc(N2CCOCC2)nc1)c1ccc(Cl)cc1C(F)(F)F	none (no result: SNCA expr inh, SNCA viab count, IP6K1 inh)
Cc1cn2nc(C(=O)NCc3ccncc3)cc2c(N2CCSCC2)n1	none
Cc1n[nH]c(C)c1C(N)C(=O)N1CCN(c2ccc3nccn3n2)CC1 (configuration not stated)	KDM5B inh 28µM
CCN(Cc1ccncc1)C(=O)c1cc(-c2cnc(C)nc2)nc2c(C)cccc12	KDM5B inh inconclusive
COc1ccc(-n2cc(-c3ccnc(NCCC4CCCN4C)n3)cn2)cc1 (configuration not stated)	KDM5B inh 28µM
CN1Cc2nc(-c3ccc4c(c3)OCO4)ccc2OCC1=O	KDM5B inh 31.6µM
O=C1NCCCCCCN(Cc2ccc(F)c(F)c2)[C@H]2CCC[C@@H]12	KDM5B inh 13µM
CC(=O)N1CCN(c2cc(-c3noc([C@@H]4CCCN4Cc4ccc(N(C)C)cc4)n3)ccn2)CC1	KDM5B inh 28.2µM
COc1ccc(NC(=O)[C@@H]2COCC(=O)N2Cc2ccccc2)cc1	none
O=C(C1CCCC1)N1CCN(c2nccc(Nc3ccccc3F)n2)CC1	none (no result: KDM5B inh)
O=C(NC1CCN(c2cnn(Cc3ccccc3)c(=O)c2)CC1)C1CCCCC1	none
Cc1cc(-c2cnc3[nH]cc(CC(N)=O)c3c2)ccn1	none
CC1(C(=O)N2CCN(c3ccccn3)CC2)CCOCC1	KDM5B inh 112µM
O=C(NCc1cccs1)c1cc(-c2ccccc2)c2nncn2n1	none (no result: KDM5B inh)
Cn1cc(C(=O)N2CCC(N(Cc3cccnc3)C3CCOCC3)CC2)cn1	none
CCC(O)c1cc2n(n1)CCN(C(=O)c1nc(N)nc3c1CCCC3)C2 (configuration not stated)	KDM5B inh 28µM
CN(Cc1cccnc1)Cc1nc(C2(O)CCN(Cc3ccccc3F)CC2)cs1	none
CCCC(=O)N1Cc2ccccc2CC2(CCCN2CCC)C1 (configuration not stated)	KDM5B inh inconclusive
C=C1C(=O)O[C@@H]2[C@H]1CC(=O)[C@H](C)[C@@](O)(C(=O)/C=C/C)[C@H]2OC(=O)C(C)CC (some centres not stated)	SNCA viab count 9.3µM (no result: KDM5B inh, SNCA expr inh)
O=C(NCc1ccc(F)cc1)c1nc(-c2cccnc2)c2ccccn12	KDM5B inh 112µM
O=C([C@H]1CCC[C@@H](O)C1)N1CCN(c2ccc3nccn3n2)CC1	KDM5B inh 28µM
CC1(C(=O)N2CCN(c3ccccn3)CC2)CCCCC(=O)N1 (configuration not stated)	KDM5B inh 17.8µM
CC(C)C(=O)N1Cc2ccccc2CC2(CCCN(CC3CCNC3)C2)C1 (configuration not stated)	KDM5B inh 35µM
CN1CC2(CCCN(CC3CC3)C2)c2cc(C(=O)Nc3ccn(C)n3)ccc21 (configuration not stated)	KDM5B inh inconclusive
